# Laboratory results reported in the supplement of paper PMC11732987, “Enantioselective OTUD7B fragment discovery through chemoproteomics screening and high-throughput optimisation” (Communications Chemistry, 2025).
# Unmarked numbers belong to inactive results.
# How the values were obtained:
# Experiment in all cases: log2 ratio of Biotin-Ahx-Ub-VS probe labelling (fragment/DMSO); higher = less target engagement (more negative = stronger competition), active = hit call of the paper (q ≤ 0.05, log2 ratio ≤ -1)
# Conditions in all cases: compound concentration: 200 uM; treatment time: 3 h
# OTUD6B = target: T1, OTUD6B (UniProt Q8N6M0)
# T1 sequence (whole entry): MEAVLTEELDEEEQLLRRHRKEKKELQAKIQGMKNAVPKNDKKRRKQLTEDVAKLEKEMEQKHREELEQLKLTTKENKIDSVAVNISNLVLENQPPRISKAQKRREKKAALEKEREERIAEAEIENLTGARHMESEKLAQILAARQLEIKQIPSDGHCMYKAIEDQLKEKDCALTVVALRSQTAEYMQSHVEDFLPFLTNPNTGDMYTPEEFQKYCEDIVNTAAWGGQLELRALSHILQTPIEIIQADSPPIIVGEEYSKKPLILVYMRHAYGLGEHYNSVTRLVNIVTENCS
# In short: (§1)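 HEK293T lysate (495 µg per sample, in Tris/CHAPS/IGEPAL buffer with protease inhibitors) was exposed in triplicate for 3 h to fragment at 200 µM or to vehicle, then to Biotin-Ahx-Ub-VS at 0.5 µM final for 1 h. Labelled DUBs were enriched on NeutrAvidin, digested with LysC and trypsin, and analysed by diaPASEF LC-MS/MS. Spectronaut label-free quantities were normalised to the global median, and values are average log2 ratios of fragment over vehicle from an unpaired t-test. Only proteins with ≥2 unique peptides were used.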
# OTUD7B = target: T2, OTUD7B (UniProt Q6GQQ9)
# T2 sequence (whole entry): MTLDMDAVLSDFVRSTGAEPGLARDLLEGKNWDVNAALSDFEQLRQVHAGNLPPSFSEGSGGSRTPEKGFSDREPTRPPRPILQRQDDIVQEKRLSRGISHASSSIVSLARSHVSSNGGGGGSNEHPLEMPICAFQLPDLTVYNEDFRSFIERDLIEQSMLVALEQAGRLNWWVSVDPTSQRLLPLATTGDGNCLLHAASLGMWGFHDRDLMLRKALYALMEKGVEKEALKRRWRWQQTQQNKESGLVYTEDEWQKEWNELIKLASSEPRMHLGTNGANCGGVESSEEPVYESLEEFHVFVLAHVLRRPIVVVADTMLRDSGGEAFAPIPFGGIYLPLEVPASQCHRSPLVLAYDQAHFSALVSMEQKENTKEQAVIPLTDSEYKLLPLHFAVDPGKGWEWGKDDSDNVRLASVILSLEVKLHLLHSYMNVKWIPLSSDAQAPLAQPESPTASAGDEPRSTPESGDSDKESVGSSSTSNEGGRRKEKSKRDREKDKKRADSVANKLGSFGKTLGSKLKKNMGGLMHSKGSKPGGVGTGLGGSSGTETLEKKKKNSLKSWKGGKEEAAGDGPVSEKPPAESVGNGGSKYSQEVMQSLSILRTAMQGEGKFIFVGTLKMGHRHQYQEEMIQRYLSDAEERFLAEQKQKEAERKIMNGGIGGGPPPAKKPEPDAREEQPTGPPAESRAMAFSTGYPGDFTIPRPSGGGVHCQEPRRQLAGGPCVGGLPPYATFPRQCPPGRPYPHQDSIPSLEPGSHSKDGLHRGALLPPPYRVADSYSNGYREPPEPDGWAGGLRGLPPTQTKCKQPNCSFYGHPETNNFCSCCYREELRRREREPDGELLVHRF
# In short: as §1
# PRPF8 = PRPF8 (UniProt Q6P2Q9)
# In short: as §1
# PSMD7 = target: T3, PSMD7 (UniProt P51665)
# T3 sequence (whole entry): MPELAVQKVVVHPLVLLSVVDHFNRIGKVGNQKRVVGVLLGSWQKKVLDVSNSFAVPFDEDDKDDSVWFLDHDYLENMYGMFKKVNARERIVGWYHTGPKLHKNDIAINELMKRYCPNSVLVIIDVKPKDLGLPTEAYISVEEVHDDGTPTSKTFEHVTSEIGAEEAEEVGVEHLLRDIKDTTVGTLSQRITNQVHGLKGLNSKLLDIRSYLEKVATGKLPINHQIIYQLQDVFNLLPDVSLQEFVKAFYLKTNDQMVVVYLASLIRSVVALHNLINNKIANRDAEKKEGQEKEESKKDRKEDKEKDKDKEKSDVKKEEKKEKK
# In short: as §1
# UCHL1 = UCHL1 (UniProt P09936)
# UCHL1, sequence (P09936 whole entry, looked up): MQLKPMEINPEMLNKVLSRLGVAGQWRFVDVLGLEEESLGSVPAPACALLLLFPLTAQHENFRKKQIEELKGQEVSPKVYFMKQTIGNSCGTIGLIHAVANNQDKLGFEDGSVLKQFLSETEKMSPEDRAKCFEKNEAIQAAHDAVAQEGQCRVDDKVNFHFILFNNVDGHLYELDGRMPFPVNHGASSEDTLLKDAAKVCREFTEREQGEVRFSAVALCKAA
# In short: as §1
# UCHL3 = target: T4, UCHL3 (UniProt P15374)
# T4 sequence (whole entry): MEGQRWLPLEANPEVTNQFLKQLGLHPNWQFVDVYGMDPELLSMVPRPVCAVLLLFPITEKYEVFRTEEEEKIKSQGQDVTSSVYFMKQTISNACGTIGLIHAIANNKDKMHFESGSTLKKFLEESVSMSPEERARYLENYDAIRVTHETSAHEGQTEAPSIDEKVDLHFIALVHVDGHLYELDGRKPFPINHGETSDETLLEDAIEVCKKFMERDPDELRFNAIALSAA
# In short: as §1
# UCHL5 = target: T5, UCHL5 (UniProt Q9Y5K5)
# T5 sequence (whole entry): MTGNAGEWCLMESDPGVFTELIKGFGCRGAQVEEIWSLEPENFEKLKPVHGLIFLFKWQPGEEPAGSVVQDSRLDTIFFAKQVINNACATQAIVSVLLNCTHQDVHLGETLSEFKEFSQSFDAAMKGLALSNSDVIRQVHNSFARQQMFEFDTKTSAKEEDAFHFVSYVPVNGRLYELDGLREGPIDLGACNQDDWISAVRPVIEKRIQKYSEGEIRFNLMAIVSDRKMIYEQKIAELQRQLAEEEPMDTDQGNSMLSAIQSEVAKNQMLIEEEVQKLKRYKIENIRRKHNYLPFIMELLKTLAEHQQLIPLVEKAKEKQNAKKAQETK
# In short: as §1
# USP10 = USP10 (UniProt Q14694)
# USP10, sequence (Q14694 whole entry): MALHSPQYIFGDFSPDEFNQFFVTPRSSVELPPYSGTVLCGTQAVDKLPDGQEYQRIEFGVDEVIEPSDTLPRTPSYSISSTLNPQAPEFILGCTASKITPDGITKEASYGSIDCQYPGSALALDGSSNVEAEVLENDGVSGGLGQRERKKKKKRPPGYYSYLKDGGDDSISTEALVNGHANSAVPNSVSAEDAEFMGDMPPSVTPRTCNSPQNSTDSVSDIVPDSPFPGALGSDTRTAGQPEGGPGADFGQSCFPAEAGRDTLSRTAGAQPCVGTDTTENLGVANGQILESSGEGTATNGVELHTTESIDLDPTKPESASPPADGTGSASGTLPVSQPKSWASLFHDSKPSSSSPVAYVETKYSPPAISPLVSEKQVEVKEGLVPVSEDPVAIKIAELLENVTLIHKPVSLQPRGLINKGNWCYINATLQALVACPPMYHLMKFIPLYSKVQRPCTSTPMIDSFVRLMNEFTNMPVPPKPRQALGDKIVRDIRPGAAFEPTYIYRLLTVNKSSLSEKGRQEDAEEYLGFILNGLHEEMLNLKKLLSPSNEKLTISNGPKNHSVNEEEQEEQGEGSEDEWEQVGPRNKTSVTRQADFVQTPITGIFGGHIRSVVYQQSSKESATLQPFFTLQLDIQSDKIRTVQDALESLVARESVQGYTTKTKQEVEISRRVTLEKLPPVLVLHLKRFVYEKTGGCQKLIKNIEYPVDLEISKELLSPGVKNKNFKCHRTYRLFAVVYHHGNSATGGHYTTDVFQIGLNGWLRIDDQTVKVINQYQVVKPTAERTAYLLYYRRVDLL
# In short: as §1
# USP15 = target: T6, USP15 (UniProt Q9Y4E8)
# T6 sequence (whole entry): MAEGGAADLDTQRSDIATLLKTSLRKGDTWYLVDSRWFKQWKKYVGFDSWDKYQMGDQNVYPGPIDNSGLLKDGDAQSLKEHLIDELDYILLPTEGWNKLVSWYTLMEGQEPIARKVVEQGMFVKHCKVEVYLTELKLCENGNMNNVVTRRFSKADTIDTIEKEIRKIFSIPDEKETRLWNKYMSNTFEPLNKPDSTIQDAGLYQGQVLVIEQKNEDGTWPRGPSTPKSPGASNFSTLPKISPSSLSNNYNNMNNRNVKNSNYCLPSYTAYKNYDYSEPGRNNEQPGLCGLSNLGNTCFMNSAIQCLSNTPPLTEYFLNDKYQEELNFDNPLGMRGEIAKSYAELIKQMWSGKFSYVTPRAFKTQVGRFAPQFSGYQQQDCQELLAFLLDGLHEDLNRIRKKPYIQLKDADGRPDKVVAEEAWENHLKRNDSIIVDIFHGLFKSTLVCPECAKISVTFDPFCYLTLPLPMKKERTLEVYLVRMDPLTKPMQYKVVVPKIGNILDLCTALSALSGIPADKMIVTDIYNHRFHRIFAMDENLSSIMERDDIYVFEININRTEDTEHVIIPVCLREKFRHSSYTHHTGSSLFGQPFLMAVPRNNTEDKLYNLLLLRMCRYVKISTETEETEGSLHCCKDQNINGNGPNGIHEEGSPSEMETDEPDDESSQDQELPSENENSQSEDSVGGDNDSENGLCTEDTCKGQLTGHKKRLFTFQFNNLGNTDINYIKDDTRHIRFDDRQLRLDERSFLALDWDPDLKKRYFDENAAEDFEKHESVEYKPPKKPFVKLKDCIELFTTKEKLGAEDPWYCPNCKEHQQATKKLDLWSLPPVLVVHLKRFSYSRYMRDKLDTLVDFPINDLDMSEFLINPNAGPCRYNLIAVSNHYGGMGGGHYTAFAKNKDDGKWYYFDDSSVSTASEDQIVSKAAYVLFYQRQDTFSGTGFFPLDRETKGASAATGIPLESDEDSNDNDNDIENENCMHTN
# In short: as §1
# USP16 = USP16 (UniProt Q9Y5T5)
# USP16, sequence (Q9Y5T5 whole entry, looked up): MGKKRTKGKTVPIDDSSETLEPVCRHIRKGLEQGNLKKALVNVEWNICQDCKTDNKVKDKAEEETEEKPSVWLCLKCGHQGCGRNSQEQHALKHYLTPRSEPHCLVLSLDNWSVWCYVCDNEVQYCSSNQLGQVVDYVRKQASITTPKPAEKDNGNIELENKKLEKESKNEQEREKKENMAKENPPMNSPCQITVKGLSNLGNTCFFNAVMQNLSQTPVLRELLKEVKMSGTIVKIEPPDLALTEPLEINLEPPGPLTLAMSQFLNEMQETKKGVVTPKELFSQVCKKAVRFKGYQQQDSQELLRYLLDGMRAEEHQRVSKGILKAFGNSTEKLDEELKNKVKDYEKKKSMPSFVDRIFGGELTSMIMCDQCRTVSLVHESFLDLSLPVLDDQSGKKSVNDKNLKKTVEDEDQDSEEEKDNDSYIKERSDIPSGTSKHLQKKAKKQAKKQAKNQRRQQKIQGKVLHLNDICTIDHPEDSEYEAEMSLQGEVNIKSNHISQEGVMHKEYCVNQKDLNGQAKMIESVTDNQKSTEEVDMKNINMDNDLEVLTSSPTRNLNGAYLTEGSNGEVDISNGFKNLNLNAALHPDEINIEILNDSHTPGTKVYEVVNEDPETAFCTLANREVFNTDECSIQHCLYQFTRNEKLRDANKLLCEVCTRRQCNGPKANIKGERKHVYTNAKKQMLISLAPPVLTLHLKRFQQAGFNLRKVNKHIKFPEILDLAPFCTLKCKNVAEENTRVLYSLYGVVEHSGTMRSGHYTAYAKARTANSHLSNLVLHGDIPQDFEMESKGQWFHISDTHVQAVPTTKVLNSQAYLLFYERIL
# In short: as §1
smiles,measurement,setting,value
Cl.O=C(CCl)N1CCn2ncc(O)c2C1,log2 ratio of Biotin-Ahx-Ub-VS probe labelling,OTUD6B,-0.223
same,log2 ratio of Biotin-Ahx-Ub-VS probe labelling,OTUD7B,-1.54 (active)
same,log2 ratio of Biotin-Ahx-Ub-VS probe labelling,PRPF8,0.218
same,log2 ratio of Biotin-Ahx-Ub-VS probe labelling,PSMD7,-0.249
same,log2 ratio of Biotin-Ahx-Ub-VS probe labelling,UCHL1,-1.49 (active)
same,log2 ratio of Biotin-Ahx-Ub-VS probe labelling,UCHL3,-0.188
same,log2 ratio of Biotin-Ahx-Ub-VS probe labelling,UCHL5,-1.12 (active)
same,log2 ratio of Biotin-Ahx-Ub-VS probe labelling,USP10,-0.00467
same,log2 ratio of Biotin-Ahx-Ub-VS probe labelling,USP15,-0.99
same,log2 ratio of Biotin-Ahx-Ub-VS probe labelling,USP16,-0.0885
